Experimental findings from PubChem BioAssay (Tox21) are described below.

SMILES strings stand for the structures. Records with an inconclusive call do not appear. Entries that show only a call come without a potency. A number with no mark means an inactive call. Active and inactive are the calls of the source. Calls come from the whole dose curve; as a rule, active = well fitted inhibition curve with a large enough effect in the repeat runs; inconclusive = weak or mixed curves; inactive = flat fitted curve, though single readings scatter. Where a SMILES comes first, the peptide text is derived from it. [ ]: non-standard residue; d: D form. pGlu = O=C1CC[C@@H](C(=O)O)N1

Sequence of Luciferin 4-monooxygenase (Photinus pyralis) (P08659 whole entry, looked up): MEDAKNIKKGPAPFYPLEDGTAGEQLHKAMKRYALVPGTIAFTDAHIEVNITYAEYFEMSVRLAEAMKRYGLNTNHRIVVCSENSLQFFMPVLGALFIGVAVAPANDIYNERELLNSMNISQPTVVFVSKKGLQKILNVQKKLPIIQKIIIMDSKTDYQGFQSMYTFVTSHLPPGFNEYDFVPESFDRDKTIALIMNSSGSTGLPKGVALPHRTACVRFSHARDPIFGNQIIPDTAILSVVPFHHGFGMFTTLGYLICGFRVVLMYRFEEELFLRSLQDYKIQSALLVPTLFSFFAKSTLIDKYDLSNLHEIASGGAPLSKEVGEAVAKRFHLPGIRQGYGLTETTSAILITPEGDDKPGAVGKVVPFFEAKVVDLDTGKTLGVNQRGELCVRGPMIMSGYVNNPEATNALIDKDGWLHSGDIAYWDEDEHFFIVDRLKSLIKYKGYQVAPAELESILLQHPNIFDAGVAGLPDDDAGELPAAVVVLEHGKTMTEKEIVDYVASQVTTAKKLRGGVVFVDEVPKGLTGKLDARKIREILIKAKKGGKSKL

The target of the assay is Luciferin 4-monooxygenase (Photinus pyralis) (UniProt P08659). Briefly: qHTS assay to identify small molecule inhibitors of firefly luciferase (AID 1224835). Note: nearly all actives have a fitted effect of over 25% in size. Conditions: purified P. pyralis luciferase, luminescence inhibition; series mostly up to 115 µM. A digest of the protocol:
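Quantitative HTS format; KM concentrations of both substrates. Purified P. pyralis FLuc activity quantified from luminescence images.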
On the technique in general: Quantitative high-throughput screening tests each substance at several concentrations.
Consider `Clc1cc(Cl)c(Cl)nc1Cl`, for which the Potency entry was “inactive”. Same read-out and setting: in the case of `C[C@@H]1CCC[C@H](C)N1` it was “inactive”; in that of `CCOC(=O)OC(C)OC1=C(C(=O)Nc2ccccn2)N(C)S(=O)(=O)c2ccccc21` (stereo not drawn), “inactive”; in that of `O=C(O)CC(C(=O)O)S(=O)(=O)O` (stereo not drawn), “inactive”. In the case of `[O-][n+]1cccc(CO)c1`, the Potency entry was “inactive”. The same measure, in the same setting: in the case of `CC(=O)c1ccccc1[N+](=O)[O-]` it was “inactive”. The same measure, in the same setting: in the case of `Cc1cccc(C)c1NC(=O)CC12CCCN1CCC2` it was “inactive”; in that of `OCCCCCO`, “inactive”; in that of `CC(COc1ccccc1)NN` (stereo not drawn), “inactive”. The same measure, in the same setting: in the case of `NS(=O)(=O)Cc1noc2ccccc12` it was “inactive”. Consider `Cc1cc(C)c(N=Nc2c(O)c(S(=O)(=O)O)cc3cc(S(=O)(=O)O)ccc23)cc1C`, for which the activity change, negative = inhibition is -6.78% [at 10.5 µM]. Consider `Nc1c2c(nc3c1CCC3)CCCC2`, for which the Potency result is “inactive”. `O=S(=O)(O)c1cccc2c(S(=O)(=O)O)cccc12`: the Potency entry was “inactive”. The same measure, in the same setting: in the case of `CCCCCCCCN1CCCC1=O` it was “inactive”; in that of `CNCC(O)c1ccc(O)c(O)c1` (stereo not drawn), “inactive”. Still for that read-out and setting: with `O=S(=O)(O)c1cccc(S(=O)(=O)O)c1` the entry was “inactive”; with `CCCO[Si](OCCC)(OCCC)OCCC`, “inactive”; with `CC[C@H]1OC(=O)[C@H](C)[C@@H](O[C@H]2C[C@@](C)(OC)[C@@H](O)[C@H](C)O2)[C@H](C)[C@@H](O[C@@H]2O[C@H](C)C[C@H](N(C)C)[C@H]2O)[C@](C)(OC)C[C@@H](C)C(=O)[C@H](C)[C@@H](O)[C@]1(C)O`, “inactive”. On to `C=CCCCCCCCCC(=O)OCC`, for which the Potency entry was “inactive”. The same measure, in the same setting: in the case of `CO[Si](C)(OC)c1ccccc1` it was “inactive”; in that of `C=CCCC(=O)O`, “inactive”; in that of `O=Cc1cccc(Br)c1`, “inactive”.

For `CN1C(C)(C)CC(O)CC1(C)C`, the Potency entry was “inactive”.

As for `C[N+]1(CC2COC(c3ccccc3)(c3ccccc3)O2)CCCCC1` (stereo not drawn), the activity change, negative = inhibition was -3.43% [at 23.6 µM]. Consider `Clc1cc(Cl)cc(Cl)c1`, for which the Potency entry is “inactive”. Still for that read-out and setting: with `CCOC(=O)COC(=O)c1ccccc1C(=O)OCC` the entry was “inactive”; with `CC1=NN(c2cccc(S(=O)(=O)O)c2)C(=O)C1`, “inactive”. On to `CN1CCC(=C2c3ccccc3CCc3cccnc32)CC1`, for which the Potency result is “inactive”.

Regarding `Cc1nc(C2CCCCC2)c(-c2ccc(S(N)(=O)=O)c(F)c2)o1`, the Potency entry is “inactive”. On the same count and under the same terms, in the case of `Nc1ccn([C@@H]2O[C@H](CO)[C@@H](O)C2(F)F)c(=O)n1` it was “inactive”.

In the case of `CCCCCCC1CCC(=O)O1` (stereo not drawn), the Potency entry was “inactive”. For `C=COCC1CCC(COC=C)CC1` (stereo not drawn), the Potency entry is “inactive”. Still for that read-out and setting: in the case of `CC1(C)OC[C@@H](COC(=O)CCc2ccc(OC[C@@H](O)CNCCNC(=O)N3CCOCC3)cc2)O1` it was “inactive”.

Take `CC(=O)Oc1cccc(C)c1`: the Potency entry is “inactive”.

Consider `CCC(C(=O)NC(=O)NC(C)=O)c1ccccc1` (stereo not drawn), for which the Potency result is “inactive”. On the same count and under the same terms, with `O=C(O)CCCC[P+](c1ccccc1)(c1ccccc1)c1ccccc1` the entry was “inactive”; with `CCCCOCCOC(=O)CCCCCCCCC(=O)OCCOCCCC`, “inactive”; with `CCNC(=O)[C@@H]1CCCN1C(=O)[C@H](CCCN=C(N)N)NC(=O)[C@H](CC(C)C)NC(=O)CNC(=O)[C@H](Cc1ccc(O)cc1)NC(=O)[C@H](CO)NC(=O)[C@H](Cc1c[nH]c2ccccc12)NC(=O)[C@H](Cc1cnc[nH]1)NC(=O)[C@@H]1CCC(=O)N1` ([pGlu]HWSYGLRP-NHEt), “inactive”.
